The list is not random: actives were taken first. Their share in the collection is about 3.1%.
TSHR antag: antagonists of human thyroid stimulating hormone receptor | P16473 | TSHR-expressing cells, TSH-stimulated cAMP HTRF, 2 h; stronger effect = lower value | activity change, negative = inhibition, % at 11.5 µM | hit rate 0.2% among 330,000 | AID 504810;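 active = activity change below a set negative limit, meaning inhibition stronger than a set level, cut at about -70% in these data; inconclusive = activity change between two set negative limits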
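Cell-based HTRF cAMP assay; TSHR cells + compound, TSH EC80 (4nM final), 2 h, 37 deg C. Lysis with anti-cAMP cryptate and cAMP-d2, 30 min RT, read 665/620 nm.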
Vif-APOBEC3G blk: Vif-A3G binding inhibition; HeLa A3G-eYFP + Vif (tagged APOBEC3G with the HIV-1 protein that degrades it), YFP fluorescence, overnight; hit rate 0.076% among 410,000; Potency, µM (top dose mostly 46.1 µM), actives largely listed as inhibitors; AID 602310; Q9HC16; note: nearly all actives have a fitted effect of over 60% in size
Target sequence (Q9HC16 whole entry, looked up): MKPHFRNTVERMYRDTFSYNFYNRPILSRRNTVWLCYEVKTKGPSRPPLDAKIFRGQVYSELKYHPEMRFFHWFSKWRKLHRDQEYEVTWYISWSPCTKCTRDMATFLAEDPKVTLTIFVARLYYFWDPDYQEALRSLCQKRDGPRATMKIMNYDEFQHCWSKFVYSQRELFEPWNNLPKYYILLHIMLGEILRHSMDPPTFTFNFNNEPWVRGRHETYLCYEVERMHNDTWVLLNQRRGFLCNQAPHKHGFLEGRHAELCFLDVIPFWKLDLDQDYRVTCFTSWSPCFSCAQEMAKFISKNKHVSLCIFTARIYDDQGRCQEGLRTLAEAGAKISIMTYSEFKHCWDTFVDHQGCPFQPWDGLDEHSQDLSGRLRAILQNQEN
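Read-out is eYFP fluorescence (Ex 488/Em 500-530) from Vif-expressing HeLa A3G-eYFP cells; more signal means A3G escaped Vif-mediated degradation. Cells plated overnight, compound pinned in, incubated overnight at 37 deg C.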
PLK1 PBD block: blocks phosphopeptide binding to human PLK1 polo-box domain; hit rate 2.8% among 360,000; Potency, µM, most hits filed as inhibitors; Plk1 PBD binding of FITC phosphopeptide, fluorescence polarization; note: series mostly up to about 57 µM; nearly all actives have a fitted effect of over 65% in size
Vif-A3F inh: blocks the Vif interaction with APOBEC3F | Potency, µM (series often up to 46.1 µM) | HeLa A3F-eYFP + Vif (tagged APOBEC3F with the HIV-1 protein that degrades it), YFP fluorescence increase | hit rate 0.2% among 390,000 | AID 602313; note: nearly all actives have a fitted effect of over 65% in size
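HeLa cells stably expressing Vif plus C-terminally eYFP-tagged A3F were seeded, incubated overnight at 37 deg C, dosed with compound, incubated overnight again at 37 deg C. Yellow fluorescence (Ex 488/Em 500-530) reported blocked Vif-mediated A3F-eYFP degradation.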
VDR inhibitor: blocks the human vitamin D receptor; P11473; VDR-SRC2-3 peptide fluorescence polarization, 2 h; Potency, µM, usual class: inhibitors; hit rate 0.93% among 400,000; AID 504847
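Fluorescence polarization assay of small-molecule disruption of VDR binding to coregulator peptide SRC2-3. Compounds and controls pin-transferred, then read after 2 h incubation at ambient room temperature.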
A number is an active result; . = inactive; ? = inconclusive; / = no result given; ! = a repeat was not active. Unless noted, calls come from the whole dose curve; as a rule, active = well fitted curve in the direction sought with a large enough effect; inconclusive = small, poorly fitted or top-dose-only effect, or another doubt; inactive = no such curve, though single readings can be large; an effect the other way counts as inactive or inconclusive.

SMILES	TSHR antag	Vif-APOBEC3G blk	PLK1 PBD block	Vif-A3F inh	VDR inhibitor
Cc1ccc(C)c(NC(=O)c2cc(=O)c3cc(C)cc(C)c3o2)c1	/	.	/	.	.
CSc1sccc1/C=C(/C#N)C(=O)c1ccco1	.	.	0.84µM	.	?
O=C(O)c1cccc(N/N=C/c2cc(Br)cc(Br)c2O)c1	.	.	23.8µM	.	.
CCCCC[C@H](O)/C=C/C=C\C/C=C\C/C=C\CCCC(=O)O	/	/	/	/	.
Cc1cc(NC2CCCCC2)nc(-n2nc(C)cc2C)n1	.	/	/	/	.
COc1ccccc1/C=C/c1nc2ccccc2o1	/	.	/	/	/
C=C(C)C(O)/C=C/c1ccc(Br)cc1 (stereo not given)	/	/	/	/	.
O=c1ccn([C@@H]2O[C@H](COP(=O)(O)O)[C@@H](O)[C@H]2O)c(=O)[nH]1	/	/	/	/	.
Nc1sc2c(c1C(=O)NC1CC1)CCCC2	.	.	18.9µM	.	79.4µM
O=C(CCN1CCc2ccccc2C1)c1ccc2c(c1)OCCO2	.	.	24µM	.	?
Cc1cc(C)c(/C=C(\C#N)C(N)=S)c(C)c1	.	.	.	.	.
NC(=O)C1CCN(C2=C(NS(=O)(=O)c3ccc(Br)cc3)C(=O)c3ccccc3C2=O)CC1	.	.	.	.	?
CCc1c2c(nc3ccc4c(c13)OCCO4)-c1nc3ccccc3c(=O)n1C2	/	.	/	/	.
C=CC(=O)N1CCC[C@@H](n2nc(-c3ccc(Oc4ccccc4)cc3)c3c(N)ncnc32)C1	/	.	/	/	/
CC(=O)N1c2ccc(S(=O)(=O)NCCC(=O)NCCc3ccc(Cl)cc3)cc2CC1C (stereo not given)	.	.	.	.	.
Cc1sc(NC(=O)CSc2nc(O)cc(=O)[nH]2)nc1-c1ccccc1	.	.	.	.	.
CCCCC/C=C\CC(O)/C=C/c1cccc(CC(O)CCCCO)n1 (stereo not given)	.	/	/	/	50.1µM!
CC1=NN(c2ccc(C)cc2C)C(=O)C1C(c1ccccc1)C1C(=O)N(c2ccc(C)cc2C)N=C1C (stereo not given)	.	.	18.9µM	.	?
CC1CCCN(C(=O)CN2C(=O)CSc3ccc(S(=O)(=O)N4CCOCC4)cc32)C1 (stereo not given)	.	.	27µM	.	.
NS(=O)(=O)c1ccc(-c2ccc(/C=N/Nc3ccc(C(=O)O)cc3)o2)cc1	.	.	.	.	.
CC1CCc2c(sc3ncnc(SCC(=O)Nc4ccc(C(=O)O)cc4)c23)C1 (stereo not given)	.	.	60µM	.	.
COC(=O)[C@@]1(Cc2ccc(OC)cc2)[C@@H]2C(=CC(=O)[C@H]2CC(=O)C(=O)N2CCCC2)CN1C(=O)c1ccccc1	.	?	.	.	89µM
Cc1cccc2c(=O)n3c(cc12)-c1[nH]c2ccccc2c1CC3	/	.	.	22.4µM	.
C=CCN(C)CCCCCCOc1ccc(C(=O)c2ccc(Br)cc2)c(F)c1	/	.	/	/	.
CCOC(=O)c1sc2nc(N3CCOCC3)c3c(c2c1N)CCC3	.	.	.	.	.
SMILES	TSHR antag	Vif-APOBEC3G blk	PLK1 PBD block	Vif-A3F inh	VDR inhibitor
CCOC(=O)c1sc2nc(OCCN3CCOCC3)cc(C)c2c1N	/	/	.	/	/
CC(=O)N1CC(O)CC1C(=O)O (stereo not given)	/	/	/	/	.
O=C(/C=C/c1ccccc1)c1cccs1	/	/	/	/	11µM
CC1=NN(c2ccccc2)C(=O)/C1=C/N(C)C	.	.	.	.	.
COC(=O)NC(/C=C/c1ccccc1)C(C(C)=O)C(=O)OC (stereo not given)	/	/	/	/	.
S=C(NCc1ccccc1)N1CCn2cccc2C1c1ccncc1 (stereo not given)	.	.	16.8µM	.	.
CCC(=O)N1CCc2cc(S(=O)(=O)NCCC(=O)Nc3ccc(C)cc3)ccc21	/	.	/	.	.
COC(=O)c1cc2c(-c3ccccc3)c(C)c3ccccn3c-2c1C(=O)OC	.	.	.	.	.
CCCCCCCCCC[n+]1cccc2cc(Cl)ccc21	/	.	/	/	/
Cc1oc(-c2ccccc2)nc1C(=O)N1CCN(c2ccc(F)cc2)CC1	.	.	30µM	.	?
COc1ccc(C2=C/C(=C\c3ccc(OC(C)=O)cc3)C(=O)O2)cc1	.	.	.	.	.
COc1cccc(C(=O)O/N=C(\N)c2ccccn2)c1OC	.	.	24µM	.	?
OCCN(Cc1ccccc1)C(=S)NC1CCCCC1	.	.	.	.	.
CNS(=O)(=O)c1cc(C(=O)O)ccc1OC	.	.	26.7µM	.	?
C=C1N[C@]2(C(=O)COC(C)=O)[C@@H](C[C@H]3[C@@H]4CCC5=CC(=O)C=C[C@]5(C)[C@H]4[C@@H](O)C[C@@]32C)O1	/	/	/	/	.
COc1cc2c(cc1OC)C(COc1ccccc1OC)N(C(C)=O)CC2 (stereo not given)	.	.	.	.	.
C/C1=C\[C@@H](O)C(C(C)C)C(OC(=O)c2ccc(O)cc2)C/C(C)=C/CC1 (stereo not given in full)	/	/	/	/	.
COCC(C)OC(=O)/C(C#N)=C\c1coc2ccc(C)cc2c1=O (stereo not given)	.	.	11µM	?	?
COc1cccc2oc(-c3ccco3)cc(=O)c12	.	.	21.2µM	?	?
O=C(C=Cc1ccccc1)c1cccs1	/	?	.	.	56µM
CCc1cccc(C)c1NC(=O)CCCn1c(=O)c2cccn2c2cccnc21	.	.	24µM	.	?
FC(F)(F)c1ccccc1-c1nccc(-n2ccnc2)n1	/	/	/	/	45µM
O=C(NNS(=O)(=O)c1ccccc1)c1cccnc1	.	.	.	.	.
CC(=O)N(C1CC(C)C(C#N)(C#N)C1(C#N)C#N)N(C)C (stereo not given)	.	.	2.4µM	.	35µM
Cc1ccc(NC(=O)Cn2c(=S)[nH]c3ccccc32)cc1	.	.	24µM	.	.
SMILES	TSHR antag	Vif-APOBEC3G blk	PLK1 PBD block	Vif-A3F inh	VDR inhibitor
COc1ccc(C(=O)CSc2ccc(-c3ccco3)nn2)cc1	.	.	.	.	.
CCCC[C@@H](C=O)NC(=O)[C@H](CC(C)C)NC(=O)OCc1ccccc1	/	/	/	/	35µM
S=C(c1c[nH]c2ccccc12)N1CCOCC1	.	.	15µM	.	.
CCc1nnc(NC(=O)c2cc(-c3ccncc3)nc3ccccc23)s1	.	.	.	.	.
O=S(=O)(O)c1ccc(N=Nc2ccccc2)cc1	.	.	.	.	.
CCc1c(C)sc(NC(=O)Cn2nc(C)c([N+](=O)[O-])c2C)c1C(N)=O	.	.	6µM	.	?
